# Shown are actives, neighbours in structure and some others; about 7.5% of the full set was active somewhere.
# VP16 counter – counter-screen for ROR gamma inhibitors: Gal4-VP16 reporter | Drosophila S2 Gal4-VP16 UAS-luciferase, luminescence, 20 h | Potency, µM (titrated, usually from 53.6 µM), without a hit: top-dose activity, negative = inhibition, actives largely listed as inhibitors | 310,000 tested, 3.5% active;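 also: Gal4-VP16 expression switched on by copper sulfate through the metallothionein promoter; potency is read from the fitted curve at half-maximal effect; nearly all actives have a fitted effect of over 50% in size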
# TSHR antagonist – blocks TSH signaling through the human TSH receptor; P16473; activity change, negative = inhibition, % at 11.5 µM; TSHR-expressing cells, TSH-stimulated cAMP HTRF, 2 h; stronger effect = lower value; 330,000 tested, 0.2% active;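 active = activity change below a set negative limit, meaning inhibition stronger than a set level, cut at about -70% in these data; inconclusive = activity change between two set negative limits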
# Target sequence (P16473 whole entry, looked up): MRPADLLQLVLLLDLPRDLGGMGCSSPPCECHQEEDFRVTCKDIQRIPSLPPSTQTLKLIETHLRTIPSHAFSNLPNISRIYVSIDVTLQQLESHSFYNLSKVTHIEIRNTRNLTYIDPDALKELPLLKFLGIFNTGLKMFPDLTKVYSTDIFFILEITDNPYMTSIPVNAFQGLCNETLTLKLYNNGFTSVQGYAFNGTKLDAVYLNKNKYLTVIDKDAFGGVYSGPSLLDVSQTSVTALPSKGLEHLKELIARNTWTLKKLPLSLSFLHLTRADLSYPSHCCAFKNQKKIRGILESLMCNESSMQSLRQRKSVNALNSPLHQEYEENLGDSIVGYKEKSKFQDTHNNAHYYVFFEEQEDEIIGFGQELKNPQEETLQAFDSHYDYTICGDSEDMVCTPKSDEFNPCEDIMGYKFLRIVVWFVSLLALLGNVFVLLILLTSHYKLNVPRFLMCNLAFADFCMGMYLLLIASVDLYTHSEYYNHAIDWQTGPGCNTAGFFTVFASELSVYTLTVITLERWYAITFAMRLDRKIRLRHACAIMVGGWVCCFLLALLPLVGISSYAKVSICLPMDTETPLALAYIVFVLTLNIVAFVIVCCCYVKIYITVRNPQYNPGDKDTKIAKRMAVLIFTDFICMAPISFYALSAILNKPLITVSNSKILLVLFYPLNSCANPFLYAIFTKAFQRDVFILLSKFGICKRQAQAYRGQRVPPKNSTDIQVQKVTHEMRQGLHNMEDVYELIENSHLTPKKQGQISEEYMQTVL
#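 TSHR-expressing cells, 200/well, pre-treated with compound, then stimulated with EC80 TSH (4nM final) for 2 hours at 37 deg C. cAMP measured by competitive HTRF: anti-cAMP cryptate antibody in lysis buffer plus cAMP-d2, read after 30 minutes at room temperature.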
# B2AR arrestin – beta2AR (human) beta-arrestin recruitment activity; Potency, µM (series often up to 46.1 µM), for inactives: at the top dose activation, usual class: activators; 330,000 tested, 0.02% active; beta-arrestin recruitment to beta2AR, cell-based reporter;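 also: potency is read from the fitted curve at half-maximal effect; 0% = DMSO controls and full agonism = EC100 isoproterenol or metaproterenol; nearly all actives have a fitted effect of over 65% in size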
# RORgamma inh – inhibitors of mouse ROR gamma transcriptional activity | P51450 | Drosophila S2 Gal4-RORgamma UAS-luciferase reporter, 20 h | Potency, µM (doses to about 53.6 µM), inactives show top-dose activity change, negative = inhibition, usual class: inhibitors | 310,000 tested, 5.4% active | AID 2551; also: potency is read from the fitted curve at half-maximal effect; nearly all actives have a fitted effect of over 60% in size
#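 Compounds are pin-transferred onto Drosophila Schneider cells expressing a copper-inducible Gal4–ROR gamma transactivation domain fusion. After 1 hr, copper sulfate is added to 700 uM final; luciferase is read 20 hr later.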
# ELG1 DNA repair – ELG1-dependent DNA repair inhibition. HEK293T ELG1-luciferase reporter, luminescence, 16 h; DNA damage induced by 5-fluorouridine. Potency, µM (titrated, usually from 46.1 µM), for inactives: top-dose activity change, negative = inhibition, hits mostly inhibitors. 330,000 tested, 2.3% active; also: potency is read from the fitted curve at half-maximal effect; nearly all actives have a fitted effect of over 55% in size
#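 Overnight (16 hr) co-exposure of 2,000 cells/well to 5-fluorouridine and compound at 37 °C preceded detection. Luciferase was quantified via ONE-Glo luminescence; loss of signal denotes inhibition.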
# An asterisk follows results filed as active; ? = inconclusive; . = not tested or not shown; [ ] = remark or other dose. Unless noted, calls follow the shape of the dose curve; as a rule, active = well fitted curve in the direction sought with a large enough effect; inconclusive = small, poorly fitted or top-dose-only effect, or another doubt; inactive = no such curve, though single readings can be large; an effect the other way counts as inactive or inconclusive. Unless noted, % is scaled to controls: 0 for no effect and ±100 for the full control effect.
SMILES,VP16 counter,TSHR antagonist,B2AR arrestin,RORgamma inh,ELG1 DNA repair
CCOC(=O)c1c(NC(=O)CN(CC)CC)sc2c1CCC2,?,-21,0%,13µM*,-8%
NC(N)=N/N=C/c1cccc([N+](=O)[O-])c1O,-10%,29,-1%,-8%,1%
COc1ccc(S(=O)(=O)N2CCC(Nc3ccccc3Cl)CC2)cc1,10%,-19,0%,10%,-11%
CCc1nnc(NC(=S)Nc2ccccc2)s1,0.89µM*,-3,?,0.28µM*,?
CC1CC(C)(C)NC(=S)N1CCCC(=O)Nc1ccc(F)cc1 (stereo not given),?,0,0%,13µM*,-1%
Cc1cccc(NS(=O)(=O)c2ccc(-n3cccn3)cc2)c1C,2%,-10,0%,13%,-23%
CC(=O)OCC(=O)Nc1ccc([N+](=O)[O-])cc1Cl,7%,-3,0%,-40%,17%
S=c1nc(-c2ccccc2)c(-c2ccccc2)n[nH]1,-20%,-9,-1%,8.9µM*,-4%
CC(c1ccccc1)N1CC(C(=O)Nc2ccc(F)cc2)CC1=O (stereo not given),.,-31,0%,.,19%
CCOc1ccc(Nc2nc(Cl)nc(NCCO)n2)cc1,4%,3,0%,?,2%
CC(=O)N(C1=C(N)C(=O)c2ccccc2C1=O)C(C)C,0%,-5,-1%,11µM*,23µM*
O=c1c2cccnc2[nH]c(=S)n1Cc1ccccc1,4µM*,-1,1%,10µM*,26%
S=C(Nc1ccccc1)Nc1nc2ccccc2n1CCOc1ccc(Cl)cc1,1.8µM*,44,?,2.2µM*,?
O=C1NC(Cc2ccccc2)c2nc3ccccc3c(=O)n2-c2ccc(Cl)cc21 (stereo not given),.,-16,-1%,.,8%
CC1Cc2ccccc2N1C(=S)Nc1ccc(S(N)(=O)=O)cc1 (stereo not given),10%,4,-1%,28%,-23%
COc1ccc(CNc2ncnc3ccc(-c4cccc(NS(C)(=O)=O)c4)cc23)c(OC)c1,13%,.,.,?,.
CCOC(=O)C1CCN(C(=O)c2sccc2Cl)CC1,-2%,1,0%,-18%,2%
O=c1c2ccccc2nc2n1C(CSCc1ccc(Cl)cc1Cl)CS2 (stereo not given),22µM*,-17,-1%,-2%,-9%
O=C(OCn1ncc(Cl)c(Cl)c1=O)c1ccc(F)cc1,6.3µM*,?,-1%,?,?
COc1cccc(CNC(=O)C2CCN(S(=O)(=O)N3CCC(C)CC3)CC2)c1,-2%,2,0%,3%,?
Cc1ccc(O)c(Nc2ncnc3ccc([N+](=O)[O-])cc23)c1,10%,-5,0%,?,13µM*
O=C(COc1c(Br)cc(Br)c2cccnc12)Nc1ccccc1F,20µM*,6,0%,?,0%
CCOC(=O)C1=C(C)NC(=S)NC1c1ccsc1 (stereo not given),?,-1,0%,11µM*,?
C=CCOC(=O)NC(CC(=Nc1ccc(OC)cc1)C(=O)OC)c1ccccc1 (stereo not given),0%,.,.,34%,.
CSc1nnc2c3c4c(sc3nc(-n3nc(C)cc3C)n12)COC(C)(C)C4,-2%,6,0%,-9%,13µM*
SMILES,VP16 counter,TSHR antagonist,B2AR arrestin,RORgamma inh,ELG1 DNA repair
OCCN(CCO)c1nc(N2CCCCC2)c2nc(N(CCO)CCO)nc(N3CCCCC3)c2n1,-14%,.,-1%,?,0.46µM*
CCc1c2c(nc3cccc(OC)c13)OC(CC)C2 (stereo not given),7%,.,.,-11%,.
COc1cc(C(=O)NNC(=O)/C=C/c2ccccc2)cc(OC)c1OC,.,2,0%,.,-25%
CCOC(=O)c1cccc(N)c1,-5%,.,.,10%[10 µM],.
CC(C)c1ccc(NC(=S)NN2CCOCC2)cc1,?,-1,0%,8.9µM*,?
Cn1c(=O)n(C/C=C/c2ccccc2)c(=O)c2c1nc1n2CCCN1Cc1ccccc1,-9%,-12,-1%,5%,21µM*
COc1ccc(C2=NC(c3ccc(Cl)cc3)C(c3ccc(Cl)cc3)N2C(=O)N2CCNC(=O)C2)c(OC(C)C)c1 (stereo not given),13%,.,.,?,.
Cc1cccc(C)c1NC(=O)c1ccc(-c2ccc(Cl)cc2Cl)o1,-1%,-7,0%,-1%,13µM*
N#C/C(=C\c1cc([N+](=O)[O-])c(N2CCOCC2)cc1N1CCOCC1)c1nc2ccccc2[nH]1,-6%,1,0%,?,21µM*
O=C(Nc1ccc(F)cc1F)c1cccc(C(=O)Nc2ccc(F)cc2F)n1,?,6,0%,?,16µM*
FC(F)(F)c1ccc(Cl)c(-n2c(Cc3cccs3)n[nH]c2=S)c1,5%,-6,?,?,?
CC/C(=N\NC(=O)c1ccc(CN(C)S(=O)(=O)c2ccc(C)cc2)cc1)c1ccc(OC(F)F)cc1,?,-10,1%,-42%,?
COCCCn1c(-c2ccc(S(=O)(=O)N3CCOCC3)cc2)csc1=Nc1ccccc1,5%,-35,0%,0%,6.5µM*
CCOC(=O)c1nn(-c2ccc(Cl)cc2)c2nnc(Cc3ccc(C)cc3)c(=O)n12,22µM*,-4,0%,-12%,-3%
C=CC[C@@H]1C=C[C@@H](O/N=C\[C@@H](NS(=O)(=O)c2ccc(C)cc2)[C@H](C)/C=C\CC(=O)OC)[C@@H](CO)O1,6%[10 µM],.,.,6%[10 µM],.
C=C(C(=O)OCC)C(=O)c1ccccc1,-1%,.,.,4%,.
CCCCC(=O)Nc1ncc(S(=O)(=O)c2ccc([N+](=O)[O-])cc2)s1,1%,7,0%,-10%,2%
S=C(Nc1ccccn1)NC1CCCCC1,5µM*,-4,12%,2µM*,?
Cc1sc2nc(CN(C(=O)NCc3ccccc3)C3CCCC3)[nH]c(=O)c2c1C,?,-4,0%,4.5µM*,?
Cc1cccc(C)c1NC(=S)N/N=C/c1ccc(OCCC(C)C)cc1,2.8µM*,-16,0%,1.6µM*,?
C/C(=N\Nc1nc2c(s1)CCCC2)c1ccc(Cl)cc1,11µM*,29,1%,1.3µM*,?
CCN(c1ccccc1)S(=O)(=O)c1ccc(Cl)c(NC(=O)COC(=O)c2ccc(O)cc2)c1,?,-3,0%,?,?
